Sampled rows, rich in hits. Any-hit rate of the full collection: about 5.6%.
CtBP-E1A inh = blocks the CtBP interaction with E1A; AlphaScreen GST-E1A/His-CtBP binding, 1536-well; hits give low values; activity change, % (no concentration beside the values); AID 651724; actives 0.49% (n = 340,000); in the data active = activity change below about -65%; inconclusive = mostly about -30% to -63%; note: % is set by controls: 0 for no effect and ±100 for the full control effect
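In 5 uL wells, 23 nL compound meets equimolar GST-E1A and His-CtBP (5X stock 125 nM each) for 2 h, 37 °C. Beads (5X, 50 ug/mL) then 1 h, 37 °C, dark.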
RORg inh = blocks mouse ROR gamma transcriptional activity | AID 2551 | Drosophila S2 Gal4-RORgamma UAS-luciferase reporter, 20 h | P51450 | Potency, µM (doses to about 53.6 µM), for inactives: at the highest dose activity change, negative = inhibition, hits mostly inhibitors | actives 5.4% (n = 310,000); note: potency is the fitted concentration of half-maximal effect; % is set by controls: 0 for no effect and ±100 for the full control effect; nearly all actives have a fitted effect of over 60% in size
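Stably transfected Drosophila Schneider cells are the test system, with ROR gamma fused to Gal4 and luciferase under UAS control; luminescence is read after 20 hr of 700 uM copper sulfate induction at ambient temperature.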
Six1-Eya2 inh = blocks human Six1 binding to Eya2; Q15475+O00167; AlphaScreen GST-Six1/His-Eya2 binding, biochemical; hits give low values; activity change, % (no concentration beside the values); actives 0.56% (n = 360,000); AID 651725; in the data active = activity change below about -65%; inconclusive = mostly about -30% to -63%; note: % is set by controls: 0 for no effect and ±100 for the full control effect
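AlphaScreen luminescence read after one hour at 37 °C in darkness. Pin-transferred compounds met GST-Six1 and His-Eya2 protein (5X stock 250 nM/500 nM) plus glutathione donor and Ni-chelate acceptor beads (5X, 50 ug/mL).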
PKM2 activator = activators of human pyruvate kinase M2; Potency, µM (series often up to 57.5 µM), without a hit: at the top dose activation, hits mostly activators; purified PKM2, Kinase-Glo ATP luminescence, activation; response scale: 0% is enzyme alone, no compound; AID 1631; actives 0.34% (n = 260,000); note: potency is the fitted concentration of half-maximal effect; % is set by controls: 0 for no effect and ±100 for the full control effect; nearly all actives have a fitted effect of over 55% in size
Target sequence (P14618 whole entry, looked up): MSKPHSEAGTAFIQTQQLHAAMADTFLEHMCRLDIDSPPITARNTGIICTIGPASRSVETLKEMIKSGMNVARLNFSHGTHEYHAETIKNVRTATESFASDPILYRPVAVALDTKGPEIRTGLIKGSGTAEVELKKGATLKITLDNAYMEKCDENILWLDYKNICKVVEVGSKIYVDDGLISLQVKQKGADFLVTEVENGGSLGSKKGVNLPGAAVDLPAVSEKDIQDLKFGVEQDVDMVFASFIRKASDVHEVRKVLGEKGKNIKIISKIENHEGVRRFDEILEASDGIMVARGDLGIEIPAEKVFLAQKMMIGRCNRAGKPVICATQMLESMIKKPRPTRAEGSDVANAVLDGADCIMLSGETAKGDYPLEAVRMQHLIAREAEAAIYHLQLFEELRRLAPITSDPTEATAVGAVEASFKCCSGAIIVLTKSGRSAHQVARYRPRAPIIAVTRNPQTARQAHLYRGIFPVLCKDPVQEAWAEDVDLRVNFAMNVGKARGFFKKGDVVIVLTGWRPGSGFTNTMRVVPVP
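Purified hPK-M2 (>95% pure) converted ADP (0.1 mM final) to ATP with 0.5 mM PEP in 50 mM imidazole pH7.2, KCl, MgCl2, Tween 20, BSA; 1 h at room temperature. ATP detected by Kinase-Glo luminescence.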
Gal4-VP16 FLuc = inhibits Gal4-VP16 luciferase reporter, ROR gamma counter-screen. Drosophila S2 Gal4-VP16 UAS-luciferase, luminescence, 20 h. Potency, µM (series often up to 53.6 µM), inactives show at the highest dose activity, negative = inhibition, most hits filed as inhibitors. actives 3.5% (n = 310,000). AID 2546;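 note: Gal4-VP16 expression switched on by copper sulfate through the metallothionein promoter; potency is the fitted concentration of half-maximal effect; % is set by controls: 0 for no effect and ±100 for the full control effect; nearly all actives have a fitted effect of over 50% in size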
HeLa tox = HeLa cytotoxicity, CellTiter-Glo readout; shares compounds with PKM2 activator; HeLa viability, CellTiter-Glo ATP luminescence, 24 h; activity change, negative = cytotoxicity, % at 57.5 µM; 230 tested, under 10 active; note: % of control where 0% means no effect
The depositor's hits bear a star; ? = inconclusive; · = not tested or not shown. Unless noted, calls come from the whole dose curve; as a rule, active = well fitted curve in the direction sought with a large enough effect; inconclusive = small, poorly fitted or top-dose-only effect, or another doubt; inactive = no such curve, though single readings can be large; an effect the other way counts as inactive or inconclusive.

SMILES	CtBP-E1A inh	RORg inh	Six1-Eya2 inh	PKM2 activator	Gal4-VP16 FLuc	HeLa tox
S=c1[nH]nc(C2CCCCC2)n1/N=C/C(Cl)=C\c1ccccc1	19	2µM*	2	9%	5.6µM*	·
COc1ccc(Cn2ncc3c4sc(C)cc4n(C)c3c2=O)cc1	·	·	·	·	·	3
O=C(CSc1nnc(-c2ccc(Cl)s2)o1)N1CCOCC1	·	-20%	·	-13%	-22%	·
Cc1cccc(N2CCN(C(=O)c3c(C)nn(Cc4ccccc4Cl)c3C)CC2)c1C	-11	11%	-8	3.5µM*	-8%	?
CCOc1ccc(N(CC(=O)N2CCC(Cc3ccccc3)CC2)S(C)(=O)=O)cc1	-11	4%	-6	-24%	-16%	·
COc1ccc(OC)c(N(CC(=O)NCC2CCCO2)S(=O)(=O)c2ccccc2)c1 (stereo not drawn)	-11	-3%	-1	·	2%	·
CCc1nnc(NC(=O)CSc2nnc3c4ccccc4n(C)c3n2)s1	3	5%	-2	1.4µM*	-12%	-2
CC(C)c1ccccc1NC(=S)NCc1ccccc1F	-3	?	-7	11%	?	·
Cc1nc2ccc(C(=O)NCCc3c[nH]c4ccccc34)cn2c1N(C)C(=O)CCc1ccccc1	-10	·	-5	·	·	·
CCC(NC(=O)CCc1c(C)c2cc3c(-c4ccccc4)coc3cc2oc1=O)C(=O)O (stereo not drawn)	-77*	-34%	-23	·	-22%	·
COc1cc(C(=O)NC(CCSC)C(=O)Nc2ccc(N3CCOCC3)cc2)cc(OC)c1OC (stereo not drawn)	-22	·	7	·	·	·
COc1ccc(C2CC(c3ccccc3)=NN2C(=O)COC(=O)c2nc3nccc(C)n3n2)cc1 (stereo not drawn)	-1	12%	-5	-4%	8%	·
Cc1ccc(NC(=O)C(OC(=O)c2ccc(O)cc2)c2ccccc2)cc1Cl (stereo not drawn)	·	-26%	0	-5%	-8%	·
O=C(N/N=C/c1ccc([N+](=O)[O-])cc1)c1cccc2cc[nH]c12	·	-12%	0	-1%	-3%	·
COc1ccc(C(=O)N/N=C/c2ccc(N3CCOCC3)o2)cc1OC	-17	?	-1	2.5µM*	7%	1
O=C(/C=C/c1ccco1)Nc1nc(-c2ccccn2)cs1	·	2.8µM*	-74*	8%	11µM*	·
Cc1cc2c(s1)c1cnn(Cc3c(F)c(F)cc(F)c3F)c(=O)c1n2C	·	·	·	·	·	3
CC(C)(C)c1csc(Sc2ncccc2[N+](=O)[O-])n1	·	7%	-21	-6%	-12%	·
O=C(NCC(=O)N1CCCC1)NN=Cc1ccccc1O	-77*	·	?	·	·	·
Cc1cccc(N2C(=O)CS/C2=N\NC(=O)c2ccc(Br)cc2)c1C	-27	-29%	-13	5%	1%	·
Cc1nc2cc(NCc3ccccc3O)ccc2n1Cc1ccccc1	0	?	-14	5µM*	?	-12
COc1cccc(OC)c1OCCCOc1cccc2cccnc12	-4	?	6	3%	?	·
O=S(=O)(c1ccc2c(c1)OCCO2)N1CCN(S(=O)(=O)c2ccc(F)cc2F)CC1	·	·	·	·	·	0
CCOc1ccccc1C=NNC(=O)c1cccc2ccccc12	3	·	4	·	·	·
N#Cc1ccc2[nH]c(CO)c(-c3ccccc3)c2c1	-7	20%	1	-1%	-2%	·
SMILES	CtBP-E1A inh	RORg inh	Six1-Eya2 inh	PKM2 activator	Gal4-VP16 FLuc	HeLa tox
S=C(Nc1ccccc1)NC1CCN(Cc2ccccc2)CC1	0	7%	12	-2%	-15%	·
CCOC(=O)C1CCN(C(=O)C2CC(=O)N(c3ccc4c(c3)OCCO4)C2)CC1 (stereo not drawn)	6	5%	1	0%	-2%	·
C[C@@H]1CN(S(=O)(=O)c2ccc3c(c2)OCCO3)CCN1S(=O)(=O)c1c(F)cccc1F	·	·	·	·	·	-2
Cc1cc2c(s1)c1cnn(Cc3ccccc3F)c(=O)c1n2C(C)C	·	·	·	·	·	-11
COC(=O)C1(C(=O)OC)C[C@H]2CON=C2[C@H]1c1ccccc1	·	-6%	·	·	2%	·
O=C(CSc1ccccc1)N1CCN(S(=O)(=O)c2ccccc2F)CC1	-16	28%	-1	3.2µM*	-16%	0
O=C(O)CNC(=O)CC1S/C(=N/N=C/c2ccccc2O)NC1=O (stereo not drawn)	·	-16%	-16	-25%	10%	·
Cc1cc2c(s1)c1cnn(Cc3ccc(C(F)(F)F)cc3)c(=O)c1n2C	·	·	·	·	·	7
CC(CC(=O)OCC(=O)Nc1ccc2[nH]c(=O)[nH]c2c1)c1ccccc1 (stereo not drawn)	-12	·	-25	·	·	·
Cc1cc2ncn(-c3ncnc4sc(C)c(C)c34)c2cc1C	-4	5%	-3	1%	-29%	·
Cc1cc2c(s1)c1cnn(Cc3ccc(C(C)C)cc3)c(=O)c1n2C	·	·	·	·	·	-7
COc1cccc(NC(=O)CSc2nnc(-c3ccc(C)cc3)o2)c1	5	?	2	1.3µM*	13µM*	8
COc1ccc(S(=O)(=O)N2CCN(S(=O)(=O)c3c(F)cccc3F)CC2)cc1	·	·	·	·	·	4
O=S(=O)(NC1CCN(S(=O)(=O)c2c(F)cccc2F)CC1)c1ccc2c(c1)OCCO2	·	·	·	·	·	-29
COC(=O)c1c(C)cc(C)c2c1CC(C)(C)C2=O	8	2%	12	1%	8%	·
CNC(=O)NC(=O)COC(=O)CCCSc1nc2ccccc2s1	-1	?	-13	3%	?	·
Cn1c(=O)[nH]c(=O)c2c1nc(SCC(=O)Nc1ccccc1)n2Cc1ccccc1	1	26%	-16	1.6µM*	16%	?
Cc1ccc(-c2ccc(C3C4C=CCC(C)C4C(=O)N3Cc3ccccc3)c(F)c2)cc1 (stereo not drawn)	·	-1%	·	·	-5%	·
Cc1cc(C)cc(NC(=O)C2CCN(S(=O)(=O)c3ccc4c(c3)NC(=O)C(C)S4)CC2)c1 (stereo not drawn)	-5	36%	-6	·	-6%	·
O=c1[nH]c(CN(CCO)CCO)nc2c1C1(CCCCC1)Cc1ccccc1-2	-3	?	-2	-8%	-11%	·
Cc1cc2c(s1)c1cnn(Cc3ccc(F)c(F)c3F)c(=O)c1n2C	·	·	·	·	·	-18
CCC/C=C1/CCCOC(C(=O)NCC2CC2)(C(F)(F)F)C1 (stereo not drawn)	·	-12%	·	·	6%	·
CC(C)(C)C(=O)Nc1nnc(SCC(=O)NC2CCCCC2)s1	0	-3%	15	-6%	-1%	·
COc1ccc(OC)c2[nH]c(=O)c(CCNC(=O)c3cc4ccccc4o3)cc12	-3	-14%	-10	1%	-8%	·
O=S(=O)(c1ccc2c(c1)OCCO2)N1CCN(S(=O)(=O)c2cc(F)c(F)cc2F)CC1	·	·	·	·	·	-5
COCCCN(C(=S)NC(=O)C(C)(C)C)c1c(N)n(Cc2ccccc2)c(=O)[nH]c1=O	21	-32%	14	0%	2%	·
CCCCNC(=O)CSc1nc2ccc(N3CCOCC3)cc2c(=O)n1Cc1ccc(OC)cc1	2	?	5	6%	-2%	·
O=C(Nc1ccccc1Br)c1cc(=O)c2ccccc2o1	1	0%	-1	-9%	?	·
C/C(=N\N=C(c1ccccc1)c1ccccc1)c1ccco1	-2	11%	-3	-1%	-5%	·
Cn1c2ccccc2c2nnc(SC3CCOC3=O)nc21 (stereo not drawn)	1	3%	0	14µM*	7%	2
